Bioassay records (PubChem BioAssay)
RecA splice inh: inhibitors of M. tuberculosis RecA intein splicing | AID 2221 | P9WHJ3 | cell-free RecA intein splicing, fluorescence | actives 0.75% (n = 290,000) | inhibition, % (concentration not given with the values); in the data active = inhibition above about 30%; inconclusive = no clear call, values can overlap the other calls;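 also: 0% = vehicle wells and 100% = reference inhibitor control wells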
TcdB GH inh: TcdB glycohydrolase inhibition | actives 0.24% (n = 350,000) | inhibition, % at 9.99 µM | TcdB glycohydrolase enzymatic assay, plate reader | P18177; in the data active = inhibition above about 10%
Target sequence (P18177 whole entry, looked up): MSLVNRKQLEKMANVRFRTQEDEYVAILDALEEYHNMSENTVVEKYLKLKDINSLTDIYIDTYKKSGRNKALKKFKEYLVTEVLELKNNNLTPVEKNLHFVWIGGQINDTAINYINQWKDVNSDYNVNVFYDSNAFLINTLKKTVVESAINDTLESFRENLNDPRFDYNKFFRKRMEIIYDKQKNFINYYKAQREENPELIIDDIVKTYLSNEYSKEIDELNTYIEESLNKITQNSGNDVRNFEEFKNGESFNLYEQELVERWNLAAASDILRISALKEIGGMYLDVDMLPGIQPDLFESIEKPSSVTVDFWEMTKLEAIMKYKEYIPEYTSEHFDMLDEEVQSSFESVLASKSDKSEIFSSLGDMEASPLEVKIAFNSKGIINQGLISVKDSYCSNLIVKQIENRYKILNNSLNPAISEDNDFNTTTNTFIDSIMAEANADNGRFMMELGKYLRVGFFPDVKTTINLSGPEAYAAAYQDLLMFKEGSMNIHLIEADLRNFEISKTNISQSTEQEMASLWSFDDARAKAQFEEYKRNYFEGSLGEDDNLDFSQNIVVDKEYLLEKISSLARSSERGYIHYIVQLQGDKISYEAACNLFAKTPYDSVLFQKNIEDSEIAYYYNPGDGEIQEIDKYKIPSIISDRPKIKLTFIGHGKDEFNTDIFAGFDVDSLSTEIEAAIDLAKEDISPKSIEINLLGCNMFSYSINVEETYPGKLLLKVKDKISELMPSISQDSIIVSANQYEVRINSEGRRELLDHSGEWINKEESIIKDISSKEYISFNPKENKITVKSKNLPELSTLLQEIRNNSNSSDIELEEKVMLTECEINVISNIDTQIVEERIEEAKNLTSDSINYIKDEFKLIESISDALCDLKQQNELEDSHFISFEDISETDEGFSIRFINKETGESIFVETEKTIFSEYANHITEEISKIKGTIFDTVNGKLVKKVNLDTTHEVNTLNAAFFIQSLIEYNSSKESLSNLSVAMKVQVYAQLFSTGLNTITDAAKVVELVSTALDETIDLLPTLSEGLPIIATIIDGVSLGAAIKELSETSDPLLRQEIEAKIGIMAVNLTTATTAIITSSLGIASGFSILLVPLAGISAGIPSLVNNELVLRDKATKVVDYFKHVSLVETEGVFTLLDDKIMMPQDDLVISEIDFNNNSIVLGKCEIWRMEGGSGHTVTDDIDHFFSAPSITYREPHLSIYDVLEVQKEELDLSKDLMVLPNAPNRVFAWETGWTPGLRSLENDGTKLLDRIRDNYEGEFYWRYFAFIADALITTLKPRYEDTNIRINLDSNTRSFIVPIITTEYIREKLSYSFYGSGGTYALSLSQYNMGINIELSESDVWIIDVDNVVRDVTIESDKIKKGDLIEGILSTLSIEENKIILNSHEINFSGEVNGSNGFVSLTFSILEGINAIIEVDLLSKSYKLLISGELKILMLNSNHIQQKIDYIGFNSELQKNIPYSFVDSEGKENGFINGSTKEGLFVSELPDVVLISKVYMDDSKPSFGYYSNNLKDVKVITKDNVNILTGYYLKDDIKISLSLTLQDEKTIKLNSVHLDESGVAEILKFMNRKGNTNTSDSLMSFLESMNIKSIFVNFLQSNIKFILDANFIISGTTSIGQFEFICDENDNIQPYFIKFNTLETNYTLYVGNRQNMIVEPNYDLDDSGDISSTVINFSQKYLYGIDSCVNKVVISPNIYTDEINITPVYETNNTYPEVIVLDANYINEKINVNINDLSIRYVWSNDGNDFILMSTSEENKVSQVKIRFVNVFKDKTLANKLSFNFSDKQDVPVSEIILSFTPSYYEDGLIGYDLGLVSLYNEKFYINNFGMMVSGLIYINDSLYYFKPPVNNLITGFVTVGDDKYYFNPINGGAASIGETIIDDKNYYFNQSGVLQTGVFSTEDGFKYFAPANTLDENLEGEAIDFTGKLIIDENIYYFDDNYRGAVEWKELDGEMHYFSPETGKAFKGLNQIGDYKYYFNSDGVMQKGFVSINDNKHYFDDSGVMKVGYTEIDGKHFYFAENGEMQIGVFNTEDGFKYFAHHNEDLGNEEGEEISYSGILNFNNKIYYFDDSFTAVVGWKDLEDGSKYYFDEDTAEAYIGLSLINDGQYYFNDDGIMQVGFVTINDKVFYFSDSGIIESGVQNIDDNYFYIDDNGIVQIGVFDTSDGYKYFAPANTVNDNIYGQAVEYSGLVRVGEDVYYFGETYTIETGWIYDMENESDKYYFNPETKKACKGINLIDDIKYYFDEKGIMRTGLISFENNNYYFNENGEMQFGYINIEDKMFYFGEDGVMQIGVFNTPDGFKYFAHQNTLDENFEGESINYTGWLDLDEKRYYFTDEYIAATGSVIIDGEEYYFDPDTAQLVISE
Mtb UGM inh: blocks M. tuberculosis UGM enzyme; actives 0.06% (n = 320,000); inhibition, % at 10 µM; P9WIQ1; purified UGM, fluorescence polarization probe displacement; in the data active = inhibition above about 10%, passing the limit was not always enough; inconclusive = no clear call, values can overlap the other calls
Mtb BioA inh: BioA (M. tuberculosis) enzyme inhibition; actives 0.096% (n = 360,000); inhibition, % at 9.99 µM; purified M. tuberculosis BioA enzyme, plate reader; in the data active = inhibition above about 40%; inconclusive = no clear call, values can overlap the other calls
Rv3671c protease: inhibits the M. tuberculosis serine protease Rv3671c | actives 0.048% (n = 320,000) | P9WHR9 | inhibition, % at 5.96 µM;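 also: extracellular domain of Rv3671c used as enzyme; 0% = enzyme with DMSO and 100% = no enzyme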
FadD28 FP inh: inhibitors of Mycobacterium tuberculosis FadD28 bisubstrate binding; inhibition, % at 12.5 µM; AID 588549; FadD28 bisubstrate probe binding, fluorescence polarization; actives 0.22% (n = 360,000); in the data active = inhibition above about 8.5%, passing the limit was not always enough; inconclusive = no clear call, values can overlap the other calls
Rv3671c cf: Rv3671c protease inhibition, confirmation; actives 40% (n = 140); AID 2761; inhibition, % at 5.96 µM; shares compounds with Rv3671c protease
* = called active by the depositor; ? = inconclusive; · = not tested or not shown; + = active, no number. This is a sample that favours compounds with a hit; in the whole collection about 0.97% have one here. Rule as the data show it, unless noted: active = inhibition above about 38%; inactive = the rest.

SMILES	RecA splice inh	TcdB GH inh	Mtb UGM inh	Mtb BioA inh	Rv3671c protease	FadD28 FP inh	Rv3671c cf
COc1ccc(N/C=C(\C(C)=O)c2ccc(OC)c(OC)c2)cc1OC	-4	0	3	·	89*	-1	-11
O=C1CCCC2=C1C(c1ccc(Cl)cc1)C1C(=O)c3ccccc3C1=N2 (stereo unspecified)	-4	·	0	7	40*	?	3
CCOc1ccc(S(=O)(=O)Nc2nc3ccccc3nc2-n2ccc(=NC(=O)c3cccs3)cc2)cc1	-129	1	4	·	-10	1	·
O=C(O)CCc1c(C(=O)O)[nH]c2ccccc12	-1	·	-1	-3	5	1	·
Cc1nn(-c2ccc(Br)cc2)c(=O)c2ccccc12	1	0	3	2	71*	-3	-5
COC(=O)Cc1[nH]nc2c1C(c1cc(OC)c(OC)c(OC)c1)C(C#N)=C(N)O2 (stereo unspecified)	18	1	-2	-2	40*	-3	-4
CO[C@@H]1CN(C)C(=O)c2ccc(NC(=O)c3nc4ccccc4s3)cc2OC[C@@H](C)N(Cc2ccncc2)C[C@H]1C	·	2	·	-2	·	·	·
C[C@@H](NC(=O)C[C@@H]1C[C@H]2c3cc(NC(=O)C4CCOCC4)ccc3O[C@H]2[C@H](CO)O1)c1ccccc1	·	-1	·	0	·	·	·
Cc1n[nH]c(=O)c2c(NC(=O)CSc3nc4ccccc4c(=O)n3CCCOC(C)C)oc(C)c12	1	1	0	1	92*	-3	-2
C[C@@H]1CN([C@H](C)CO)C(=O)c2cc(/C=C/c3ccccc3)cnc2O[C@@H]1CN(C)C(=O)NC1CCCCC1	·	-15	·	-3	·	·	·
O=C1/C(=C/c2ccc(O)c([N+](=O)[O-])c2)SC(=S)N1Cc1ccccc1	6	1	-1	0	-9	2	·
C[C@@H]1CN([C@@H](C)CO)C(=O)Cc2cc(NC(=O)CCCCCC(=O)Nc3ccccc3N)ccc2O[C@H]1CN(C)CC1CC1	·	0	·	·	·	·	·
COc1ccc(CNC(=O)C[C@H]2C[C@@H]3c4cc(NS(C)(=O)=O)ccc4O[C@@H]3[C@@H](CO)O2)cc1	·	0	·	0	·	·	·
Fc1ccc2[nH]c3c(Cl)ncnc3c2c1	2	0	-1	·	-1	-2	·
O=C(C[C@H]1CC[C@H]2[C@@H](COC[C@@H](O)CN2Cc2cc(F)ccc2F)O1)NCc1ccc(F)cc1	·	0	·	3	·	·	·
COc1cc(C2C(C#N)=C(N)OC3=C2C(=O)CCC3)cc2c1OCO2 (stereo unspecified)	0	1	1	-1	1	0	·
CO[C@H]1CN(C)C(=O)c2ccc(NC(C)=O)cc2OC[C@@H](C)N(Cc2ccccc2C(=O)O)C[C@@H]1C	·	0	·	·	·	·	·
COc1ccc(S(=O)(=O)N[C@H]2C=C[C@H](CC(=O)NCCc3ccncc3)O[C@@H]2CO)cc1	·	0	·	-1	·	·	·
Cc1ccc(CSCC2Nc3ccc(C(=O)N4CCN(c5cccc(C)c5)C(C)C4)cc3NC2=O)cc1 (stereo unspecified)	29	·	2	·	-17	·	·
CSC[C@@H]1NC(=S)N(c2ccc(C)cc2)C1=O	1	0	1	·	91*	0	83*
O=C(N/N=C/c1cccnc1)c1cccc(NC(=O)c2cccc(Br)c2)c1	1	1	-1	15	61*	-4	-125
Cc1cc(C)c(-c2cc(NC(=O)COC(=O)c3ccc(NC(=O)CC#N)cc3)n(-c3ccccc3)n2)cc1C	1	1	-1	-4	42*	6	-197
Cn1c(=O)c(NCCc2ccccc2)c2c3c(cccc31)C(=O)c1ccccc1-2	-95	·	44*	-74	+	93*	+
COc1cc(/C=N/NC(=O)CC2(C)OCCCO2)ccc1OCc1ccc(Cl)cc1Cl	2	·	-1	·	-2	0	·
C#CCn1cc(/C=N/Nc2nc3ccccc3[nH]2)c2ccccc21	15	·	-3	·	62*	5	64*
SMILES	RecA splice inh	TcdB GH inh	Mtb UGM inh	Mtb BioA inh	Rv3671c protease	FadD28 FP inh	Rv3671c cf
C[C@H](CO)N1C[C@H](C)[C@@H](CN(C)C(=O)Nc2ccccc2)Oc2ncc(-c3ccccc3)cc2C1=O	·	·	·	0	·	·	·
CCC(C)OC(=O)n1ccc(C(=O)Nc2nccs2)n1 (stereo unspecified)	-7	·	-5	1	55*	-1	49*
COc1ccc(C(=O)Nc2cc(Cl)ccc2OC(=O)c2ccc(OC)cc2)cc1	0	·	-1	-2	0	-2	·
O=C(O)c1cccc2c1NC(C(=O)O)C1CC(Sc3ccccc3[N+](=O)[O-])C(Cl)C21 (stereo unspecified)	·	·	-1	8	50*	55*	24
Cc1ccc(-c2ccccc2NC(=O)CS(=O)CC(=O)Nc2ccc(C)c(Cl)c2)o1 (stereo unspecified)	-2	1	-5	2	78*	0	-7
COc1cccc2c1C(=O)c1c(O)c3c(c(O)c1C2=O)C[C@](O)(C(C)=O)C[C@H]3O[C@@H]1C[C@@H](N)[C@@H](O)[C@@H](C)O1	-2	-24	33*	-55	45*	62*	35
C[C@@H]1CCCCO[C@@H](CN(C)C(=O)CCCN(C)C)[C@H](C)CN([C@H](C)CO)C(=O)c2cc(NC(=O)C3CCCCC3)ccc2O1	·	0	·	4	·	·	·
COc1ccccc1C#Cc1ccc([C@H]2[C@@H](C#N)N(C(=O)C3CC3)[C@H]2CO)cc1	·	2	·	-9	·	·	·
N#Cc1ccc(C23CC4(C2)[C@H](CN(Cc2ccc(C(F)(F)F)cc2)[C@@H]4c2ccccc2)C3c2ccc(Cl)nc2)cc1 (stereo partly specified)	2	-1	·	·	·	·	·
CCNc1c2c3c(cccc3n(C)c1=O)C(=O)c1ccccc1-2	-36	·	22*	·	60*	·	53*
O=C(CSc1c(F)c(F)cc(F)c1F)Nc1ccc(C2SCCS2)cc1	1	0	1	1	164*	0	-5
C#Cc1ccc([C@H]2C=C(C(=O)NC3CC3)O[C@@H](OCc3ccc(CO)cc3)C2)cc1	·	-2	·	·	·	·	·
CCNc1ccc2noc3c2c1C(=O)c1ccccc1-3	-2	·	12*	·	130*	52*	126*
CCN(CC)C(=S)SCC(=O)NC12CC3CC(CC(C3)C1)C2	3	1	-1	0	151*	-4	-5
CCC(=O)N(Cc1cc(=O)[nH]c2ccccc12)c1ccccc1	-1	-1	-3	0	3	1	·
CN1C(=O)c2cc(NC(=O)c3ccc(C#N)cc3)ccc2OC[C@H]2O[C@@H](CC(=O)NCc3ccc4c(c3)OCO4)CC[C@@H]21	·	-2	·	-3	·	·	·
N#CC(C#N)=C1C=C2C=C(N3CCCCC3)CCC2CC1 (stereo unspecified)	·	·	-8	·	51*	·	36
COc1ccc(OC)c(-c2c3cc(O)c(=O)cc-3oc3cc(O)c(O)cc23)c1	·	·	5	·	63*	102*	76*
COc1cccc(NC(=O)N2C[C@@H](O)COC[C@@H]3O[C@H](CC(=O)NC4Cc5ccccc5C4)CC[C@H]32)c1	·	-2	·	0	·	·	·
Cn1c(=O)c(NCCO)c2c3c(cccc31)C(=O)c1ccccc1-2	-276	0	98*	-419	122*	7	132*
N#CCC(=O)Nc1ccc(C(=O)OCC(=O)Nc2ccccc2Sc2ccccc2)cc1	25	0	-1	·	81*	-7	-78
CCCc1cc(=O)oc2cc(C)cc(OC(=O)c3ccco3)c12	1	1	1	·	66*	-2	84*
